Assay outcomes from PubChem BioAssay.
TDP1 cell noCPT – qHTS for Inhibitors of human tyrosyl-DNA phosphodiesterase 1 (TDP1): qHTS in cells in absence of CPT; DT40 Tdp1-/- hTDP1 cells, no CPT, ATP luminescence, 48 h; Potency, µM (highest dose often 46.2 µM), for inactives: at the highest dose activity change, negative = growth inhibition, hits mostly inhibitors; actives 15% (n = 420,000); AID 686978, 2013; further: potency means the concentration at half of the fitted maximal effect; nearly all actives have a fitted effect of over 55% in size
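Camptothecin absent (DMSO only). Human TDP1-complemented DT40 knockout cells, 400 cells/well, 37 °C for minimum 48 hr; ATP measured via CellTiter-Glo, 30 min dark incubation, luminescence.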
TDP1 cell CPT – qHTS for Inhibitors of human tyrosyl-DNA phosphodiesterase 1 (TDP1): qHTS in cells in presence of CPT | Potency, µM (highest dose often 46.2 µM), without a hit: at the highest dose activity change, negative = growth inhibition, actives largely listed as inhibitors | actives 12% (n = 420,000) | chicken DT40 Tdp1-/-;hTDP1 cells + 20 nM CPT, ATP luminescence, 48 h; further: potency means the concentration at half of the fitted maximal effect; nearly all actives have a fitted effect of over 55% in size
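Cell growth measured by CellTiter-Glo luminescence after a minimum 48 h, 37 C compound exposure with 20 nM CPT in Tdp1-knockout DT40 cells stably expressing hTDP1, seeded 400/well; qHTS titration format.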
HT1080NT lethal – qHTS for induction of synthetic lethality in tumor cells producing 2HG: qHTS for the HT-1080-NT fibrosarcoma cell line; HT-1080-NT fibrosarcoma viability, CellTiter-Glo ATP luminescence, 48 h; Potency, µM (top dose mostly 46.1 µM), without a hit: at the highest dose activity, negative = less viability, actives largely listed as cytotoxic; actives 1.6% (n = 360,000);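 further: NT is the 2HG producing partner of a matched IDH1 knockdown line; potency means the concentration at half of the fitted maximal effect; 0% = DMSO-treated cells and -100% = media-only wells without cells; nearly all actives have a fitted effect of over 55% in size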
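A 48-hour cytotoxicity screen used HT-1080-NT cells plated 2 hours before compound delivery. ATP-based CellTiter-Glo luminescence measured viability, normalized to DMSO and no-cell controls.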
HT1080 IDH1KD tx – qHTS for induction of synthetic lethality in tumor cells producing 2HG: qHTS for the HT-1080-IDH1KD cell line; HT-1080 IDH1 knockdown viability, ATP luminescence, 48 h; Potency, µM (titrated, usually from 46.1 µM), without a hit: top-dose activity, negative = toxicity, usual class: cytotoxic; actives 2% (n = 360,000);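 further: potency means the concentration at half of the fitted maximal effect; 0% = DMSO wells and -100% = cell-free medium wells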
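After a 2 h attachment period, IDH1KD HT-1080 cells took pin-transferred compound for 48 h at 37 °C; ATP-based luminescence after 10 min room-temperature reagent incubation reported viability.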
IL-1B inflam inh – qHTS for Inhibitors of Inflammasome Signaling: IL-1-beta AlphaLISA Primary Screen. THP-1 LPS/ATP IL-1B secretion, AlphaLISA, 16 h; hits give low values. activity change, % at 57.5 µM. actives 4.7% (n = 360,000). AID 743279, 2014; in the data active means activity change below about -50%; inconclusive means mostly about -30% to -49%
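THP-1 cells pretreated 1 hr with compounds (up to 57.5 uM final), then stimulated with LPS (250 ng/mL final) plus ATP (1.25 mM final); secreted IL-1B measured by AlphaLISA after 16 hr, decreased signal indicating inhibition.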
ELG1 repair inh – qHTS screen for small molecules that inhibit ELG1-dependent DNA repair in human embryonic kidney (HEK293T) cells expressing luciferase-tagged ELG1; Potency, µM (titrated, usually from 46.1 µM), without a hit: at the top dose activity change, negative = inhibition, usual class: inhibitors; actives 2.3% (n = 330,000); HEK293T ELG1-luciferase reporter, luminescence, 16 h; DNA damage induced by 5-fluorouridine; further: potency means the concentration at half of the fitted maximal effect; nearly all actives have a fitted effect of over 55% in size
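Step one: seed 2,000 cells per well. Step two: pin-transfer compound or DMSO alongside 5-fluorouridine. Step three: incubate 16 hr, 37 °C, 5% CO2. Step four: add ONE-Glo, wait 30 min, read luminescence.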
* marks the source's active call; other numbers are inactive results; ? = inconclusive; / = no result shown; [ ] = remark or other dose. Sampled rows, rich in hits. Any-hit rate of the full collection: about 19%. Unless noted, the call rests on the fitted dose curve; in most records, active means well fitted curve in the direction sought with a large enough effect; inconclusive means small, poorly fitted or top-dose-only effect, or another doubt; inactive means no such curve, though single readings can be large; an effect the other way counts as inactive or inconclusive. Unless noted, on the % scale 0 is the no-effect control and ±100 the full control effect.

SMILES | TDP1 cell noCPT | TDP1 cell CPT | HT1080NT lethal | HT1080 IDH1KD tx | IL-1B inflam inh | ELG1 repair inh
CNC(=O)Nc1ccc2nc(C)oc2c1 | -25% | -9% | 8% | 6% | -15 | 11%
CN(C)c1nc2c(N)ncnc2n1C1OC(CO)C(O)C1O (configuration not stated) | 3% | 4% | 9% | 27% | 1 | /
CCOC(=O)C1CN(S(=O)(=O)c2ccc(C)cc2)c2ccccc2O1 (configuration not stated) | -20% | -1% | -1% | 3% | 11 | -1%
Cn1cc(C(=O)NCc2ccccc2)c(=O)c2cc(S(=O)(=O)N3CCOCC3)ccc21 | -2% | -1% | / | / | / | /
CC(C)(C)c1ccc(CC(=O)N2CCC2(C)C(=O)NCc2ccc(Cl)cc2)cc1 (configuration not stated) | 21µM* | ? | ? | 26µM* | -5 | /
Cc1c(C(=O)N2CCN(c3ccccc3F)CC2)sc2nc(-c3ccccc3)cn12 | ? | ? | -1% | -18% | ? | ?
O=C(COC(=O)CSc1ccc(Cl)cc1)Nc1ccc2[nH]c(=O)[nH]c2c1 | ? | -8% | -8% | -2% | 0 | 17%
O=[N+]([O-])c1cc(Cl)ccc1N1CCN(c2cccc(C(F)(F)F)c2)CC1 | 9.2µM* | ? | 2% | 0% | ? | -5%
COc1ccc(NC(=O)c2ccc(-c3ccc([N+](=O)[O-])cc3)o2)cc1OC | 16µM* | 13µM* | 3% | 2% | -76* | ?
FC(F)(F)c1nc2nc(Cl)c(Cl)nc2n1CCCN1CCOCC1 | ? | -14% | -9% | -4% | -26 | /
COc1cc(C(C)=O)ccc1OCC(=O)Nc1cc(S(=O)(=O)N2CCOCC2)ccc1N1CCCC1 | ? | ? | 0% | -6% | -14 | /
CC(C)CCC[C@](C)(O)c1ccc(C(=O)O)cc1O | -5% | 1% | 14% | 3% | 16 | /
O=C1C=CC(=O)N1c1ccc2c(c1)Cc1cc(F)ccc1-2 | 2.1µM* | 1.6µM* | 23% | -8% | -64* | /
O=C(COc1ccccc1)Nc1nnc(S(=O)(=O)N2CCCCCC2)s1 | -19% | -21% | -5% | -5% | -21 | -2%
O=C1C(=C(c2ccccc2)N2CCOCC2)Cc2ccccc21 | 0.82µM* | 1.2µM* | 15µM* | 4.6µM* | -104* | /
CCOC(=O)c1cnc(-n2nc(C)cc2C)nc1NCc1ccc2c(c1)OCO2 | ? | ? | -25% | ? | -11 | 21µM*
CCOC(=O)C1(Cc2ccccc2)CCN(Cc2cccc3c2OCO3)CC1 | ? | -20% | -3% | 3% | -53* | ?
NC(=O)CC(NC(=O)Cc1ccc(Br)cc1)c1ccc(NCc2ccc(F)c(F)c2)c([N+](=O)[O-])c1 (configuration not stated) | ? | 16µM* | ? | ? | -19 | 1%
CCc1ccc(N2CC(C(=O)Nc3cccc(C(=O)NC4CC4)c3)CC2=O)cc1 (configuration not stated) | 4% | 2% | -5% | -11% | 28 | 21%
Cn1nnc2c(NCCc3ccccc3)ncnc21 | -18% | -20% | / | / | / | /
Cc1ccc(S(=O)(=O)N(Cc2ccccc2)C(C)C)cc1 | 18µM* | 18µM* | -6% | 2% | 0 | -9%
CC(=O)Oc1cccc(N2C(=O)C3C4C=CC(C4)C3C2=O)c1 (configuration not stated) | -1% | -17% | -2% | -1% | 2 | 0%
COC(=O)N1C(=O)[C@](Cc2ccccc2)(c2ccccc2)N1C(=O)OC | 12µM* | 13µM* | 0% | -2% | -103* | 0%
Cc1cccc(C)c1NC(=O)CN(c1c(C)cccc1C)S(C)(=O)=O | 14% | 21% | -2% | 2% | -19 | /
CCC(C(=O)NCc1ccccc1)n1c(-c2ccc3c(c2)CCO3)nc2ccccc21 (configuration not stated) | ? | 15µM* | -5% | -2% | -10 | /
SMILES | TDP1 cell noCPT | TDP1 cell CPT | HT1080NT lethal | HT1080 IDH1KD tx | IL-1B inflam inh | ELG1 repair inh
Cc1ccc2c(C)nc(Nc3nc(CSc4nnnn4-c4ccccc4)cc(=O)[nH]3)nc2c1 | 6.5µM* | 5.8µM* | ? | ? | -27 | 8.2µM*
Cc1ccc(-n2nnnc2-c2cnn(-c3ccc(F)cc3)c2C(F)(F)F)cc1 | ? | 13µM* | -20% | 4% | -14 | ?
CC1=C(C(=O)OCCCBr)C(c2ccc3c(c2)OCO3)NC(=O)N1 (configuration not stated) | 23µM* | 26µM* | -2% | 8% | -1 | ?
CCOC(=O)[C@@H](NC(=O)/C=C/[C@H]1O[C@@H](n2ccc(=O)[nH]c2=O)[C@H](O)[C@@H]1O)C(C)C | 3% | 4% | 22% | 27% | 11 | /
CS(=O)(=O)N1CCN(c2ccc(C(=O)NC34CC5CC(CC(C5)C3)C4)cc2[N+](=O)[O-])CC1 | 9.2µM* | 15µM* | 2% | 10% | 26 | 19%
COc1cc(=O)n2c(c1C(=O)N(C)Cc1cscn1)CCN(Cc1ccc3c(c1)OCCO3)CC2 | 9% | 20% | / | / | / | /
COC(=O)c1csc(C2OC(CO)C(O)C2O)n1 (configuration not stated) | -25% | -2% | 2% | 1% | 27 | /
Cc1cccc(-c2noc(CNC(=O)c3ccc4c(c3)OCO4)n2)c1 | 3% | 6% | -2% | -5% | 6 | 17%
COc1ccc(/C=N/NC(=O)CCSc2nc3ccccc3s2)cc1 | 2.6µM* | 5.8µM* | ? | ? | ? | ?
CCCc1ccc(C2=Nn3c(nnc3C(C)C)SC2)cc1 | ? | ? | ? | ? | -91* | -17%
OC(c1cccc(Cl)c1)c1nc(-c2ccccc2)cs1 (configuration not stated) | -19% | ? | ? | -21% | ? | /
